Experimental data taken from PubChem BioAssay (NCI).
About 79,000 compounds went through this panel and 15% of them were active in at least one assay; those are over-represented in the sample as a whole. Unmarked numbers belong to inactive results. Calls of active or inactive are those of the source. Cut-off read from the data, not from the text of the source: active = growth inhibition above about 70%; inactive = the rest.

How the values were obtained:
[1] = NCI Yeast Anticancer Drug Screen. Data for the rad52 strain (AID 147);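 note: 0% = growth of vehicle-treated control cultures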; details: S. cerevisiae rad52 mutant growth inhibition, stronger effect = higher value
Outline: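 Here a repair-compromised yeast strain receives each compound; its growth is then quantified and normalised to vehicle-only controls.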

[2] = NCI Yeast Anticancer Drug Screen. Data for the wt1 strain (AID 149);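 note: 0% = growth of vehicle-treated wt1 cultures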; details: S. cerevisiae wt1 strain (SPY 50644) growth inhibition, stronger effect = higher value
Outline: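 Readout: yeast growth inhibition, normalised to vehicle controls, in the wt1 strain exposed to test compounds.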

[3] = NCI Yeast Anticancer Drug Screen. Data for the rad50EPP+ strain (AID 151);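 note: 0% = growth of vehicle-treated control cultures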; details: S. cerevisiae rad50 mutant strain, stronger effect = higher value
Outline: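 Read-out is yeast growth inhibition relative to vehicle; cells used were the rad50EPP+ strain.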

[4] = NCI Yeast Anticancer Drug Screen. Data for the mgt1 strain (AID 153); details: S. cerevisiae mgt1 mutant growth inhibition, stronger effect = higher value
Outline: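 Measured: inhibition of mgt1 yeast growth by compound, normalized to vehicle-treated cultures.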

[5] = NCI Yeast Anticancer Drug Screen. Data for the rad50 strain (AID 155);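 note: 0% = growth of vehicle-only cultures of the same strain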; details: S. cerevisiae rad50 strain growth inhibition, stronger effect = higher value
Outline: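 Compounds were tested on a yeast strain with an engineered DNA damage repair alteration; the reported value is growth inhibition normalised to vehicle treatment.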

[6] = NCI Yeast Anticancer Drug Screen. Data for the mec2-1 strain (AID 157); details: S. cerevisiae mec2-1 strain, stronger effect = higher value
Outline: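 Using mec2-1 yeast: add compound, measure growth, express inhibition versus vehicle-treated cultures.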

[7] = NCI Yeast Anticancer Drug Screen. Data for the rad14 strain (AID 159);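 note: 0% = growth of vehicle-treated control cultures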; details: S. cerevisiae rad14 strain growth inhibition, stronger effect = higher value
Outline: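 Compound-treated yeast with a defined DNA-repair lesion; growth inhibition normalised to vehicle-treated cultures.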

[8] = NCI Yeast Anticancer Drug Screen. Data for the sgs1 mgt1 strain (AID 161);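 note: 0% = growth of cultures given vehicle only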; details: S. cerevisiae sgs1 mgt1 strain, stronger effect = higher value
Outline: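 This yeast growth screen uses a strain with defined DNA-repair lesions; compound-treated growth is compared with vehicle-treated growth.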

[9] = NCI Yeast Anticancer Drug Screen. Data for the bub3 strain (AID 167); details: S. cerevisiae bub3 mutant strain, stronger effect = higher value
Outline: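 Growth of a checkpoint-deficient yeast mutant is measured after compound exposure. Values represent inhibition relative to vehicle.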

[10] = NCI Yeast Anticancer Drug Screen. Data for the wt2 strain (AID 169);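 note: 0% = growth of vehicle-treated yeast cultures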; details: S. cerevisiae wt2 strain growth inhibition, stronger effect = higher value
Outline: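 Treated yeast vs. vehicle-treated yeast: growth inhibition determined.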

[11] = NCI Yeast Anticancer Drug Screen. Data for the mlh1 strain (AID 171);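 note: 0% = growth of vehicle-treated control cultures of the same strain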; details: S. cerevisiae mlh1 strain growth inhibition, stronger effect = higher value
Outline: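 A yeast strain with a defined genetic lesion serves as the test organism. Cultures receive compound or vehicle, and growth is measured.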

[12] = NCI Yeast Anticancer Drug Screen. Data for the sgs1 strain (AID 173);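 note: 0% = growth of vehicle-only control cultures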; details: S. cerevisiae sgs1 mutant, stronger effect = higher value
Outline: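 A genetically defined yeast mutant is incubated with the test compound, and its growth is compared to that of the same strain given vehicle.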

[13] = NCI Yeast Anticancer Drug Screen. Data for the mlh1 rad18 strain (AID 175); details: S. cerevisiae mlh1 rad18 strain growth inhibition, stronger effect = higher value
Outline: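 Steps: expose repair-defective yeast to compound; measure growth; express inhibition against vehicle-treated controls.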

[14] = NCI Yeast Anticancer Drug Screen. Data for the rad18 strain (AID 177); details: S. cerevisiae rad18 mutant growth inhibition, stronger effect = higher value
Outline: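 Measured value is growth inhibition of a yeast strain bearing a DNA repair alteration, referenced to vehicle-treated cells.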

[15] = NCI Yeast Anticancer Drug Screen. Data for the CLN2oe strain (AID 163);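 note: 0% = growth of vehicle-only control cultures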; details: S. cerevisiae CLN2oe strain, stronger effect = higher value
Outline: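 Whole-cell yeast growth assay. A strain engineered for altered cell-cycle control received compound, and inhibition relative to vehicle-treated cultures was recorded.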

[16] = NCI Yeast Anticancer Drug Screen. Data for the cln2 rad14 strain (AID 165);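 note: 0% = growth equal to vehicle treated cultures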; details: S. cerevisiae cln2 rad14 strain, stronger effect = higher value
Outline: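 Yeast strain cln2 rad14, bearing defects in cell cycle control and DNA repair, serves as the test system; values reflect growth inhibition compared with vehicle.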

[17] = at 5.0 µM (retest, dose inferred, filed as 0.5)
[18] = at 50.0 µM (retest, dose inferred, filed as 5.0)

## CCc1cc(O)c(Cl)c(C)c1Cl
[1]; at 1.2 µM
  growth inhibition: -5%
[1]; at 3.7 µM
  growth inhibition: 6%
[1]; at 11.0 µM
  growth inhibition: -8%
[1]; at 33.0 µM
  growth inhibition: 14%
[1]; at 100.0 µM
  growth inhibition: 75% (active)
[2]; at 1.2 µM
  growth inhibition: 7%
[2]; at 3.7 µM
  growth inhibition: 21%
[2]; at 11.0 µM
  growth inhibition: 14%
[2]; at 33.0 µM
  growth inhibition: 20%
[2]; at 100.0 µM
  growth inhibition: 87% (active)
[3]; at 1.2 µM
  growth inhibition: -12%
[3]; at 3.7 µM
  growth inhibition: 0%
[3]; at 11.0 µM
  growth inhibition: -13%
[3]; at 33.0 µM
  growth inhibition: 40%
[3]; at 100.0 µM
  growth inhibition: 90% (active)
[4]; at 1.2 µM
  growth inhibition: 14%
[4]; at 3.7 µM
  growth inhibition: 3%
[4]; at 11.0 µM
  growth inhibition: 28%
[4]; at 33.0 µM
  growth inhibition: 73% (active)
[4]; at 100.0 µM
  growth inhibition: 96% (active)
[5]; at 1.2 µM
  growth inhibition: -29%
[5]; at 3.7 µM
  growth inhibition: -19%
[5]; [17]
  growth inhibition: 42%
[5]; at 11.0 µM
  growth inhibition: -31%
[5]; at 33.0 µM
  growth inhibition: 43%
[5]; [18]
  growth inhibition: 77% (active)
[5]; at 50.0 µM
  growth inhibition: 29.6%
[5]; at 100.0 µM
  growth inhibition: 97% (active)
[6]; at 1.2 µM
  growth inhibition: -8%
[6]; at 3.7 µM
  growth inhibition: -5%
[6]; [17]
  growth inhibition: 44%
[6]; at 11.0 µM
  growth inhibition: -13%
[6]; at 33.0 µM
  growth inhibition: 3%
[6]; [18]
  growth inhibition: 86% (active)
[6]; at 50.0 µM
  growth inhibition: 34.9%
[6]; at 100.0 µM
  growth inhibition: 73% (active)
[7]; at 1.2 µM
  growth inhibition: 9%
[7]; at 3.7 µM
  growth inhibition: -5%
[7]; at 11.0 µM
  growth inhibition: -8%
[7]; at 33.0 µM
  growth inhibition: 34%
[7]; at 100.0 µM
  growth inhibition: 90% (active)
[8]; [17]
  growth inhibition: -9%
[8]; [18]
  growth inhibition: 33%
[8]; at 50.0 µM
  growth inhibition: 45.5%
[9]; at 1.2 µM
  growth inhibition: -11%
[9]; at 3.7 µM
  growth inhibition: 11%
[9]; [17]
  growth inhibition: 21%
[9]; at 11.0 µM
  growth inhibition: 5%
[9]; at 33.0 µM
  growth inhibition: 31%
[9]; [18]
  growth inhibition: 49%
[9]; at 50.0 µM
  growth inhibition: 69.5%
[9]; at 100.0 µM
  growth inhibition: 85% (active)
[10]; at 1.2 µM
  growth inhibition: -33%
[10]; at 3.7 µM
  growth inhibition: -29%
[10]; at 11.0 µM
  growth inhibition: -25%
[10]; at 33.0 µM
  growth inhibition: 20%
[10]; at 100.0 µM
  growth inhibition: 90% (active)
[11]; at 1.2 µM
  growth inhibition: 18%
[11]; at 3.7 µM
  growth inhibition: 5%
[11]; at 11.0 µM
  growth inhibition: 17%
[11]; at 33.0 µM
  growth inhibition: 40%
[11]; at 100.0 µM
  growth inhibition: 81% (active)
[12]; at 1.2 µM
  growth inhibition: -4%
[12]; at 3.7 µM
  growth inhibition: 6%
[12]; at 11.0 µM
  growth inhibition: 1%
[12]; at 33.0 µM
  growth inhibition: 44%
[12]; at 100.0 µM
  growth inhibition: 92% (active)
[13]; [17]
  growth inhibition: 48%
[13]; [18]
  growth inhibition: 93% (active)
[13]; at 50.0 µM
  growth inhibition: 13.9%
[14]; at 1.2 µM
  growth inhibition: -14%
[14]; at 3.7 µM
  growth inhibition: -30%
[14]; at 11.0 µM
  growth inhibition: -40%
[14]; at 33.0 µM
  growth inhibition: -27%
[14]; at 100.0 µM
  growth inhibition: 63%

## Cc1ccc(NCCNCCO)c2c(=O)c3cc(O)ccc3sc12
[1]; at 1.2 µM
  growth inhibition: -5%
[1]; at 3.7 µM
  growth inhibition: 12%
[1]; at 11.0 µM
  growth inhibition: 30%
[1]; at 33.0 µM
  growth inhibition: 90% (active)
[1]; at 100.0 µM
  growth inhibition: 93% (active)
[2]; at 1.2 µM
  growth inhibition: 10%
[2]; at 3.7 µM
  growth inhibition: -9%
[2]; at 11.0 µM
  growth inhibition: -5%
[2]; at 33.0 µM
  growth inhibition: -1%
[2]; at 100.0 µM
  growth inhibition: 18%
[3]; at 1.2 µM
  growth inhibition: 12%
[3]; at 3.7 µM
  growth inhibition: 22%
[3]; at 11.0 µM
  growth inhibition: 25%
[3]; at 33.0 µM
  growth inhibition: 36%
[3]; at 100.0 µM
  growth inhibition: 51%
[4]; at 1.2 µM
  growth inhibition: -10%
[4]; at 3.7 µM
  growth inhibition: 1%
[4]; at 11.0 µM
  growth inhibition: -11%
[4]; at 33.0 µM
  growth inhibition: -1%
[4]; at 100.0 µM
  growth inhibition: 90% (active)
[5]; at 1.2 µM
  growth inhibition: 4%
[5]; at 3.7 µM
  growth inhibition: 4%
[5]; [17]
  growth inhibition: 49%
[5]; at 11.0 µM
  growth inhibition: 28%
[5]; at 33.0 µM
  growth inhibition: 93% (active)
[5]; [18]
  growth inhibition: 99% (active)
[5]; at 50.0 µM
  growth inhibition: 80.8% (active)
[5]; at 100.0 µM
  growth inhibition: 95% (active)
[6]; at 1.2 µM
  growth inhibition: 5%
[6]; at 3.7 µM
  growth inhibition: -13%
[6]; [17]
  growth inhibition: 21%
[6]; at 11.0 µM
  growth inhibition: -11%
[6]; at 33.0 µM
  growth inhibition: -10%
[6]; [18]
  growth inhibition: 99% (active)
[6]; at 50.0 µM
  growth inhibition: 71.8% (active)
[6]; at 100.0 µM
  growth inhibition: 58%
[7]; at 1.2 µM
  growth inhibition: -18%
[7]; at 3.7 µM
  growth inhibition: -4%
[7]; at 11.0 µM
  growth inhibition: -2%
[7]; at 33.0 µM
  growth inhibition: 0%
[7]; at 100.0 µM
  growth inhibition: 97% (active)
[15]; at 1.2 µM
  growth inhibition: 6%
[15]; at 3.7 µM
  growth inhibition: 14%
[15]; at 11.0 µM
  growth inhibition: 24%
[15]; at 33.0 µM
  growth inhibition: 23%
[15]; at 100.0 µM
  growth inhibition: 96% (active)
[16]; [17]
  growth inhibition: 17%
[16]; [18]
  growth inhibition: 100% (active)
[16]; at 50.0 µM
  growth inhibition: 88.9% (active)
[9]; at 1.2 µM
  growth inhibition: -24%
[9]; at 3.7 µM
  growth inhibition: 0%
[9]; [17]
  growth inhibition: 18%
[9]; at 11.0 µM
  growth inhibition: 0%
[9]; at 33.0 µM
  growth inhibition: -2%
[9]; [18]
  growth inhibition: 99% (active)
[9]; at 50.0 µM
  growth inhibition: 89.2% (active)
[9]; at 100.0 µM
  growth inhibition: 96% (active)
[10]; at 1.2 µM
  growth inhibition: 10%
[10]; at 3.7 µM
  growth inhibition: 3%
[10]; at 11.0 µM
  growth inhibition: 4%
[10]; at 33.0 µM
  growth inhibition: 63%
[10]; at 100.0 µM
  growth inhibition: 24%
[11]; at 1.2 µM
  growth inhibition: -20%
[11]; at 3.7 µM
  growth inhibition: -8%
[11]; at 11.0 µM
  growth inhibition: -18%
[11]; at 33.0 µM
  growth inhibition: -10%
[11]; at 100.0 µM
  growth inhibition: 93% (active)
[12]; at 1.2 µM
  growth inhibition: 15%
[12]; at 3.7 µM
  growth inhibition: 35%
[12]; at 11.0 µM
  growth inhibition: 43%
[12]; at 33.0 µM
  growth inhibition: 48%
[12]; at 100.0 µM
  growth inhibition: 91% (active)
[13]; [17]
  growth inhibition: 13%
[13]; [18]
  growth inhibition: 99% (active)
[13]; at 50.0 µM
  growth inhibition: 81.7% (active)
[14]; at 1.2 µM
  growth inhibition: -35%
[14]; at 3.7 µM
  growth inhibition: -30%
[14]; at 11.0 µM
  growth inhibition: -27%
[14]; at 33.0 µM
  growth inhibition: -5%
[14]; at 100.0 µM
  growth inhibition: 93% (active)
